From the supplement of paper PMC3334620
Over roughly 33,000 sequences, “E-score (-0.5 to 0.5)” has its median near -0.041; the highest 2% begin near 0.37. Only a selection was taken, and the highest values are over-represented in it overall.

These sequences were tested against T1, Ecm22 (UniProt Q05958) (assay: PBM E-score (8-mer binding enrichment) (E-score (-0.5 to 0.5)); higher = stronger / more preferred TF binding). Conditions: protein concentration: 200 nM; construct: GST-full length.
T1 sequence: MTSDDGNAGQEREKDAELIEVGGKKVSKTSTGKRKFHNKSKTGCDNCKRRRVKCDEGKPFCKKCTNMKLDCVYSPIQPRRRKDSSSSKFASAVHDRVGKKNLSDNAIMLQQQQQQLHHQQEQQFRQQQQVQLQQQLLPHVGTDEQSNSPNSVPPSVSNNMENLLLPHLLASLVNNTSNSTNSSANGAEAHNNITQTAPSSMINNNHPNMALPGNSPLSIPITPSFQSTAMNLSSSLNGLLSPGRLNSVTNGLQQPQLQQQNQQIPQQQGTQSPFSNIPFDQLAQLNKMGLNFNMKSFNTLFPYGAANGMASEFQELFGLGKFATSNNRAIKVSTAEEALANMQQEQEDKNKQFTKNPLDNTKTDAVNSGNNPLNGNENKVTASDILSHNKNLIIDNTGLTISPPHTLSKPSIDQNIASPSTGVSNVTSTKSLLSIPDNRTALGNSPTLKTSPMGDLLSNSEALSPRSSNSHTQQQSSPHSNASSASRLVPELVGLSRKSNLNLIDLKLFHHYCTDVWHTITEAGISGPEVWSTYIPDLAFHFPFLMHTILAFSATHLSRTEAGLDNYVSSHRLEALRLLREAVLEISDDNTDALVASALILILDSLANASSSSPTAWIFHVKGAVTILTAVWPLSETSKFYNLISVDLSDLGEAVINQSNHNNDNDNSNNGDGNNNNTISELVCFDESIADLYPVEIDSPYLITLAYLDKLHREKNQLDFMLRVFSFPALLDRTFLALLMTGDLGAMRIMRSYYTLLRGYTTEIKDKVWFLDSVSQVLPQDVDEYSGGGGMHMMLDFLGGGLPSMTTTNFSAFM
Description: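 Universal 'all 10-mer' protein binding microarrays (Agilent AMADID 015681) probed with GST-tagged S. cerevisiae TFs (full-length or DBD) made by in vitro transcription/translation (PURExpress), about 100-200 nM. Bound TF was detected with fluorescent anti-GST. Each ungapped 8-mer (which stands for itself and its reverse complement) is scored by the PBM enrichment score (E-score), a modified Wilcoxon-Mann-Whitney statistic from -0.5 to +0.5, computed with the Universal PBM Analysis Suite. Scale: above 0.35 generally sequence-specific binding.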

Row | Sequence | PBM E-score
1 | GCGGCACC | -0.0132
2 | CCCCGTAC | 0.377
3 | GACCTTCA | -0.0961
4 | ATAGGATC | -0.135
5 | ACGACGAC | 0.364
6 | GACGACGA | 0.0563
7 | CACGATGA | 0.19
8 | ACGAGGCC | 0.376
9 | ACCGTCGC | 0.278
10 | ACTCTACG | 0.265
11 | CATCGTCG | 0.0968
12 | CGTTCGGA | 0.274
13 | AGGTCTAT | 0.0387
14 | ATTCTACC | -0.12
15 | AGAAGACA | 0.011
16 | CCGGTACC | -0.103
17 | GGTCCACC | -0.214
18 | ACCCACAA | 0.105
19 | ATGCAAGG | -0.193
20 | AGGAATAT | 0.06
21 | CACCTTAC | -0.0784
22 | TAATCGAA | 0.134
23 | AACGATAT | 0.408
24 | CTTTTGCC | -0.0531
25 | AAGTTCGT | 0.319

Row | Sequence | PBM E-score
26 | CATAAACA | -0.0236
27 | ATTCGTCC | 0.0925
28 | GTAGGGGA | -0.206
29 | CGTACAAG | 0.416
30 | AACCGAGA | 0.312
31 | CCGGAATC | -0.169
32 | ATCTCGAG | -0.0735
33 | ACGGTTAC | 0.255
34 | TGTACCAA | 0.036
35 | ATATCAAC | -0.103
36 | GGCTGAAA | -0.0667
37 | CCGGTACA | 0.0868
38 | CCCTCGGA | 0.211
39 | CTACGACA | 0.347
40 | AACGAGCG | 0.459
41 | CTAAGCGC | 0.0189
42 | CACGTATA | 0.386
43 | CTCTCTAA | -0.232
44 | AGGCTTAA | -0.168
45 | GCGTAAGA | 0.074
46 | CCATTAGC | -0.0326
47 | AGCGAGGG | 0.249
48 | GATTCGCA | 0.227
49 | ACTCGTCA | 0.0424
50 | AGTCCGAA | 0.0505

Row | Sequence | PBM E-score
51 | AAGTATAC | 0.255
52 | GGAGTGCA | 0.0316
53 | CTTTATAC | 0.23
54 | CGTACAAA | 0.412
55 | AACCTTTC | -0.0282
56 | ATGTCGTG | 0.0288
57 | GAAAAAGC | -0.00535
58 | ATCCTACC | -0.186
59 | TTACGAAA | 0.403
60 | GTTTCGAA | -0.00209
61 | CTCCTCTC | -0.0778
62 | CGTCTCAC | 0.0419
63 | AACGACGT | 0.435
64 | AGGTTAGA | -0.186
65 | CGAACGCA | 0.242
66 | ATCGTTTA | 0.483
67 | CGTCGTTA | 0.374
68 | CGTATACC | 0.469
69 | ATTTCGTC | 0.0861
70 | CCCTCGTC | 0.119
71 | AGATGAAG | -0.13
72 | GTGGAACA | 0.0214
73 | AGAAACGC | -0.0375
74 | AACTCGTA | 0.47
75 | AGCTCAAC | -0.0198

Row | Sequence | PBM E-score
76 | CAGCGTCG | 0.0918
77 | AGGAGGCG | -0.229
78 | AGGGCTAC | -0.117
79 | GCCCAACC | 0.0862
80 | TAGACCGA | 0.175
81 | CAACGACA | 0.346
82 | CAACGAGC | 0.336
83 | CGTACGGA | 0.373
84 | CCAGCGAC | -0.231
85 | GAACCGTA | 0.248
86 | GTTGAAAC | 0.0017
87 | GTTTTCCA | 0.061
88 | CGGAACAA | 0.168
89 | TCGTACGA | 0.469
90 | TATGGGAA | -0.0838
91 | CGAGTATC | 0.246
92 | AACTGCAG | -0.0539
93 | ACCCTCGC | 0.194
94 | CAAGACTC | -0.126
95 | AGGAGCTG | -0.288
96 | ACAGATCT | -0.159
97 | ACGAGCCT | 0.407
98 | CGTTCGTC | 0.314
99 | GTAACCTA | 0.00094
100 | GCGAGTAC | 0.324

Row | Sequence | PBM E-score
101 | ACGGAACC | 0.218
102 | AACGGCGT | 0.242
103 | ACGAGTAG | 0.38
104 | AACGAATA | 0.371
105 | ATACGAAC | 0.474
106 | AGACAGCA | -0.143
107 | GCGTCGAA | 0.0462
108 | CAATCTAG | -0.0844
109 | CCCGTACA | 0.368
110 | AGCTGAAA | -0.106
111 | CGAGTACG | 0.392
112 | AGTTAAGC | 0.0271
113 | CTACGGCC | 0.018
114 | GCTGGGGA | -0.211
115 | CGTACAGC | 0.427
116 | CAAGCCGA | 0.0727
117 | AGTCGTTA | 0.273
118 | GCAACGAC | 0.417
119 | ATCGTTTG | 0.414
120 | CCGAACCG | 0.12
121 | AGTACATA | -0.0214
122 | GGGGGTTA | -0.298
123 | ACGACCAC | 0.35
124 | TAGGGATA | -0.165
125 | GCCACAAC | -0.055

Row | Sequence | PBM E-score
126 | ACGAGTAA | 0.396
127 | ATGACTTG | -0.136
128 | ATCGTGGG | -0.0631
129 | ACGCTGGA | 0.126
130 | ACAATGGA | -0.0436
131 | AGACCAGC | -0.283
132 | GGTACCTA | -0.1
133 | ATCGTTAA | 0.403
134 | AGTATAAC | 0.0917
135 | CCTCGTTC | 0.474
136 | TGCAAGAA | -0.0877
137 | GAACGAAA | 0.43
138 | CGTACGCC | 0.3
139 | CCGAGCCG | 0.227
140 | GGTTCATA | 0.0139
141 | AGTCTACC | -0.156
142 | CGGTCTGC | 0.0314
143 | AGTACGCC | -0.0213
144 | GCGACGGA | 0.124
145 | CGCATACG | 0.385
146 | CCCTCAAC | -0.248
147 | ACCGAGCT | 0.235
148 | CGGGAACA | 0.165
149 | AAGCGGCT | -0.0695
150 | ATGAGAGA | -0.0934

Row | Sequence | PBM E-score
151 | CGTATGGA | 0.383
152 | AACGATAC | 0.389
153 | CCTAGAAG | -0.187
154 | ACTCCGGC | 0.0584
155 | CGTAAAGC | 0.348
156 | GTCGCTAA | 0.289
157 | CGCGGAGC | 0.116
158 | ATCGACGA | -0.00044
159 | AGACGAGG | 0.202
160 | AGACCACG | -0.221
161 | CAGCCTCA | -0.00094
162 | ACCGTACA | 0.371
163 | CGAGGACA | 0.0726
164 | CCGTCTTA | -0.174
165 | AGCCACGC | -0.14
166 | GGTATGAC | -0.125
167 | AGTATACA | 0.0981
168 | GTTCACCA | 0.0888
169 | ATGAGATG | -0.227
170 | ATGGTACG | 0.443
171 | AAATACGA | 0.451
172 | CAGGACGA | -0.283
